In ChEMBL document CHEMBL1157539, “Thousands of chemical starting points for antimalarial lead identification” (Nature, 2010):

Tests used:
Type in all cases: functional
[1] = test system: Plasmodium falciparum; test: GSK_TCMDC: Inhibition of Plasmodium falciparum 3D7 in whole red blood cells, using parasite LDH activity as an index of growth. Test compounds present at 2uM
[2] = test system: Plasmodium falciparum; test: GSK_TCMDC: Inhibition of Plasmodium falciparum Dd2 in whole red blood cells, using parasite LDH activity as an index of growth. Test compounds present at 2uM
[3] = test system: HepG2; test: GSK_TCMDC: Percent inhibition of human HepG2 cell line. Test compounds present at 10uM.

SMILES | Inhibition [1] | Inhibition [2] | Inhibition [3]
Cc1ccc2cc(NC(=O)CCCCCCCON3C(N)=NC(N)=NC34CCCCC4)ccc2n1.O=C(O)C(F)(F)F | 98% | 86% | 6%
COc1ccc(C(=O)CCC(=O)N(Cc2ccc(-c3ccc(CNCCc4ccc(S(C)(=O)=O)cc4)cn3)cc2)Cc2ccc3c(c2)OCO3)cc1F.O=C(O)C(F)(F)F | 95% | 41% | 13%
Cc1cc(=NN=Cc2ccccc2)c2cc(C(F)(F)F)ccc2[nH]1 | 100% | 97% | 30%
CC(C)CNCc1cccc(-c2ccc(CNC3CCN(Cc4ccccc4)CC3)cc2)c1.O=C(O)C(F)(F)F | 100% | 99% | 44%
COc1ccc(CCc2ccc(-c3c(C)[nH]c(C)c(Cl)c3=O)cc2)cc1OC | 99% | 97% | 0%
Oc1ccc(Cl)cc1Nc1nc(C(F)(F)F)nc2ccccc12 | 86% | 63% | 16%
CCc1cn2c3c(cc(C(=O)N[C@@H](Cc4ccccc4)[C@H](O)CNC4CCC4)cc13)N(C)S(=O)(=O)CC2 | 98% | 98% | 0%
Cc1ccccc1C1CCN(C2CCC(NC(=O)/C=C/c3cc(F)ccc3C(F)(F)F)CC2)CC1 (stereo not given) | 98% | 25% | 90%
C#Cc1cccc(NC(=O)[C@H](CC2CCCCC2)Nc2ccc(C#N)c3ccccc23)c1.O=C(O)C(F)(F)F | 100% | 99% | 48%
CN1CCN(c2cc3c(cc2Br)CCN3C(=O)Nc2ccc(-c3cnc4ccccc4c3)cc2)CC1 | 99% | 79% | 100%
Nc1nc(N)c2c(ccc3c2ccn3Cc2ccccn2)n1 | 90% | 94% | 66%
CCCCN(CCCC)/C(=N/C(=N)NCc1ccc(Cl)c(Cl)c1)NCCCCCCN/C(=N\C(=N)NCc1ccc(Cl)c(Cl)c1)N(CCCC)CCCC | 100% | 96% | 9%
O=C(Nc1cccc(CN2CCCN(Cc3cccc(O)c3)CC2)c1)c1ccc(-c2ccccc2)cc1.O=C(O)C(F)(F)F | 100% | 66% | 28%
Nc1nc2c(cnn2CCCCCCCP(=O)(O)O)c(=O)[nH]1 | 94% | 91% | 0%
CCn1ccc2c(N3CCCCS3(=O)=O)cc(C(=O)N[C@@H](Cc3ccccc3)[C@H](O)CNC3CCCCC3)cc21 | 98% | 98% | 1%
CSC1=NC(C)(C)CC2(CC(c3cccc(C)c3)c3cc(Cl)c(O)cc3O2)N1 (stereo not given) | 100% | 73% | 0%
Cc1cc(NCCc2ccc(O)cc2)nc(NCC(c2ccccc2)c2ccccc2)n1 | 100% | 77% | 22%
CCS(=O)(=O)O.Cc1cc(NC(=O)NC(=N)N)ccc1Cl | 100% | 15% | 11%
CC(C)c1ccc(NC(=O)Nc2ccc(Cn3ncc(N4CCCNCC4)c(Cl)c3=O)cc2)cc1.O=C(O)C(F)(F)F | 85% | 27% | 11%
O=C(/C=C/c1ccc(Cl)c(Cl)c1)NCCCCCCN1CCCN(C(=O)Nc2ccc(F)c(F)c2)CC1 | 89% | 2% | 72%
O=C(O)C(F)(F)F.O=[N+]([O-])c1cccc(CNCC2CCN(Cc3ccc(-c4ccccc4)cc3)CC2)c1 | 100% | 91% | 28%
O=C(Nc1cc(Cl)ccc1O)c1cc(-c2ccccc2O)no1 | 95% | 79% | 0%
CC(C)(C)[C@@H](Nc1ccc(C#N)c2ccccc12)C(=O)NC1(Cc2ccc(O)cc2)CCCC1 | 90% | 74% | 14%
COc1ccc(NC(=O)/C=C/c2ccccc2Cl)cc1OCCN1CCC(N2CCCC2)CC1.O=C(O)C(=O)O | 100% | 23% | 22%
CN1CCC(NCc2cccc(-c3ccc(S(=O)(=O)NCCc4ccccn4)c(F)c3)c2)CC1.O=C(O)C(F)(F)F | 98% | 26% | 11%
Cc1cc(-c2cnc(N)c(-c3ccc(N4CCN(C)CC4)cc3)c2)cc(C)c1O | 100% | 99% | 3%
O=C(C=Cc1ccc(Br)cc1)N1CCC(CCN2CCC(c3c[nH]c4ccccc34)CC2)CC1 | 98% | 24% | 47%
Nc1ccc(-c2ccc(NC(=O)Nc3ccccc3)cc2)cn1 | 91% | 93% | 0%
COc1cc2nc(NCCCO)nc(Nc3ccc(Oc4ccccc4)cc3)c2cc1OC | 100% | 100% | 24%
OC(CNC1CCCCC1)Cn1c2ccc(Br)cc2c2cc(Br)ccc21 (stereo not given) | 98% | 100% | 10%
